Sampled rows, rich in hits. Any-hit rate of the full collection: about 0.51%.
E coli growth-1 – E. coli growth inhibition. Escherichia coli growth, OD600, 23 h; stronger effect = lower value. OD600 absorbance (no concentration beside the values). 330,000 tested, 0.21% active. AID 1053175;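 active = OD600 absorbance below the run mean of sample wells minus 3.6 SD, in any replicate, cut at about 0.56 in these data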
AddAB inh – less growth of phage-infected E. coli with AddAB. E. coli expressing H. pylori AddAB, absorbance growth. 330,000 tested, 0.29% active. inhibition, % at 11.9 µM. AID 435030; in the data active = inhibition above about 12%;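 also: 0% = vehicle wells of infected cells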
Tat export inh – inhibitors of E. coli Tat protein transport | E. coli MC4100 TorA-mCherry Tat export, fluorescence | inhibition, % at 10 µM | 340,000 tested, 0.036% active;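 active = mean replicate inhibition at least 50% and at least half of replicates individually reaching 50%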;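 also: exported cargo escapes ClpAP degradation while cytoplasmic cargo is degraded and loses fluorescence; 0% = median of neutral control wells and 100% = median of NaSCN control wells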
phage Ecoli inh – E. coli growth loss with phage present. growth absorbance. inhibition, % at 11.9 µM. 360,000 tested, 0.26% active. AID 651602; in the data active = inhibition above about 11%
E coli growth-2 – counter-screen for AddAB inhibitors: E. coli growth inhibition; inhibition, % at 11.9 µM; AID 449728; E. coli V3065 growth, OD600 absorbance, 18 h; 330,000 tested, 0.27% active;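 active = inhibition above the campaign's mean inhibition across all tested compounds plus 3 SD, cut at about 9.9% in these data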;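 also: uninfected addAB+ strain grown without phage in ampicillin broth; 0% = DMSO wells and 100% = ciprofloxacin 0.95 µg/ml wells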
AddAB conf – confirmation screen: growth loss of phage-infected E. coli expressing H. pylori AddAB. shares compounds with AddAB inh. E. coli V3065 expressing H. pylori AddAB, T4 phage, OD; T4 phage with gene 2 nonsense mutations. inhibition, % at 11.9 µM. 880 tested, 64% active;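 active = mean inhibition above a set limit taken from the earlier primary screen, cut at about 13% in these data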;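 also: higher means less bacterial growth since AddAB block lets phage replicate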
RecBCD counter – counter-screen: growth loss of RecBCD+ E. coli with mutant T4 phage | inhibition, % at 11.9 µM | 880 tested, 73% active | shares compounds with AddAB inh | E. coli V66 + mutant T4 phage, OD growth | AID 488955;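 active = mean inhibition above the mean of solvent-only control wells plus 3 SD, cut at about 4% in these data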;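 also: optical density read after an 18 h incubation at 37 °C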
bact viab count – reduces bacterial viability, AddAB inhibitor counter-screen; shares compounds with AddAB inh; absorbance (AddAB counterscreen); inhibition, % at 11.9 µM; 880 tested, 35% active; in the data active = inhibition above about 25%
RecBCD conf – confirmation: growth loss of phage-infected RecBCD+ E. coli (RecBCD inhibitor screen) | shares compounds with phage Ecoli inh | E. coli V66 + T4 2- phage, growth OD | inhibition, % at 11.9 µM | 890 tested, 45% active;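 active = mean inhibition over triplicates exceeding the hit threshold derived in the original primary screen, cut at about 11% in these data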
Ecoli viability – inhibits E. coli viability, flagging RecBCD hits as nonselective; 890 tested, 29% active; shares compounds with phage Ecoli inh; absorbance (OD) growth; inhibition, % at 11.9 µM; in the data active = inhibition above about 20%;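 also: E. coli strain V66 grown with compound alone and no phage infection; 0% = bacteria with DMSO vehicle only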
AddAB phage OD – growth loss of phage-infected AddAB E. coli, RecBCD counter-screen. 890 tested, 45% active. E. coli expressing H. pylori AddAB + T4 phage, OD growth; gene 2 mutant T4, recBCD-deleted host. AID 651984. inhibition, % at 11.9 µM. shares compounds with phage Ecoli inh;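 active = mean inhibition above the solvent-only control wells' mean plus 3 SD, cut at about 22% in these data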;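 also: higher means less bacterial growth from phage killing when AddAB is blocked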
An asterisk follows results filed as active; x = no result given.

SMILES	E coli growth-1	AddAB inh	Tat export inh	phage Ecoli inh	E coli growth-2	AddAB conf	RecBCD counter	bact viab count	RecBCD conf	Ecoli viability	AddAB phage OD
CCCOc1ccc(C=NNC(=S)Nc2ccccc2[N+](=O)[O-])c(O)c1	0.7	x	x	x	x	x	x	x	x	x	x
COc1ccc(NC(=O)c2ccc([N+](=O)[O-])o2)cc1	0.47*	58*	-12	19*	80*	100*	17*	46*	15*	18	100*
O=C(CNc1cccc([N+](=O)[O-])c1)N/N=C/c1ccc([N+](=O)[O-])o1	x	82*	2	18*	33*	102*	16*	60*	14*	12	66*
CCn1cc(C(=O)O)c(=O)c2cc(F)c(N3CCN(S(=O)(=O)c4ccc(NC(C)=O)cc4)CC3)cc21	0.06*	99*	8	96*	100*	101*	97*	101*	72*	101*	104*
C[C@H]1c2cccc(O)c2C(=O)C2C(=O)C3(O)C(=O)C(C(N)=O)C(=O)[C@@H](N(C)C)[C@@H]3[C@@H](O)[C@@H]21 (stereo not given in full)	x	100*	148*	98*	100*	100*	100*	101*	99*	100*	101*
CN1CCN(C(c2ccc(Br)cc2)c2cc(Cl)c3cccnc3c2O)CC1 (stereo not given)	x	22*	-8	13*	23*	11	11*	5	2	4	3
CC(C)(C)C(=O)Nc1ccc(Sc2ccc([N+](=O)[O-])cc2)cc1	0.72	2	10	2	-1	x	x	x	x	x	x
C=CCN1C(=O)C(=Cc2ccc(Cl)cc2)N=C1SCC(=O)NC1CCCCC1	0.69	x	x	x	x	x	x	x	x	x	x
O=c1[nH]cnc2c1ncn2[C@H]1CC[C@@H](CO)O1	x	97*	8	101*	98*	98*	96*	98*	98*	100*	99*
CCCC(=O)NC(c1ccco1)c1cc([N+](=O)[O-])c2cccnc2c1O (stereo not given)	0.62	3	-11	4	-3	x	x	x	x	x	x
CCCc1nnc(NC(=O)c2cn(CC)c3cc(N4CCN(C)CC4)c(F)cc3c2=O)s1	0.07*	99*	x	43*	97*	99*	91*	101*	42*	72*	98*
COc1cc(NC(=O)CSc2ccc(-c3ccccn3)nn2)cc(OC)c1	0.7	13*	0	13*	14*	10	11*	11	6	5	10
O=C(Cc1ccc([N+](=O)[O-])cc1)N/N=C/c1ccc([N+](=O)[O-])o1	x	21*	-24	13*	14*	75*	7.1*	17	5	6	67*
[N-]=[N+]=NC1C[C@H](n2ccc(=O)[nH]c2=O)O[C@@H]1CO (stereo not given in full)	x	37*	-1	32*	38*	94*	20*	77*	41*	28*	85*
CCn1cc(C(=O)O)c(=O)c2cc(F)c(N3CCN(C(=O)Nc4ccccc4)CC3)cc21	0.051*	101*	24	97*	101*	103*	102*	102*	100*	102*	99*
CCON=Cc1ccc(OC)c(Oc2nc(OC)cc(OC)n2)c1	0.66	x	x	x	x	x	x	x	x	x	x
OCc1ccc(O)c2ncccc12	0.78	-1	-6	5	4	x	x	x	x	x	x
CCOC(=O)C=Cc1ccc2c(c1)S(=O)(=O)N(Cc1ccc(OC)cc1)C2CC(=O)OCC (stereo not given)	0.71	x	x	x	x	x	x	x	x	x	x
Cc1c(-n2cc(C(=O)O)c(=O)c3cc(F)c(N4CCCC4)c(F)c32)c(=O)n(-c2ccccc2)n1C	0.69	1	-15	3	2	x	x	x	x	x	x
COc1cc2nc(Nc3ccc(C)c(Cl)c3)nc(N)c2cc1OC	0.59	1	-15	3	1	x	x	x	x	x	x
CCn1cc(C(=O)O)c(=O)c2cc(F)c(N3CCN(C(=S)NC(=O)c4ccccc4F)CC3)cc21	0.073*	98*	1	16*	99*	101*	99*	103*	101*	101*	101*
C=CCc1cccc(/C=N/NC(=O)CCC(=O)Nc2ccc(F)cc2)c1O	x	13*	9	13*	11*	14*	16*	13	10	10	8
Cc1c(C2C(CC#N)C2(C)C)c2ccccc2n1C (stereo not given)	0.7	x	x	x	x	x	x	x	x	x	x
CC(NC(=O)C(C#N)=Cc1ccc(Cl)c([N+](=O)[O-])c1)c1ccccc1 (stereo not given)	0.65	x	x	x	x	x	x	x	x	x	x
CCn1cc(C(=O)NCCN(C)C)c(=O)c2cc(F)c(N3CCN(C)CC3)cc21	0.052*	101*	8	96*	98*	104*	99*	104*	49*	87*	99*
SMILES	E coli growth-1	AddAB inh	Tat export inh	phage Ecoli inh	E coli growth-2	AddAB conf	RecBCD counter	bact viab count	RecBCD conf	Ecoli viability	AddAB phage OD
O=C1C=C(c2ccc(Cl)c(C(F)(F)F)c2)CC(c2ccc3c(c2)OCO3)C1 (stereo not given)	0.72	x	x	x	x	x	x	x	x	x	x
COc1ccc(N/N=C/c2c(C(=O)O)ccc3ccccc23)cc1	x	11	-5	11*	16*	x	x	x	3	7	6
O=c1nc(N/N=C/c2ccccn2)cn[nH]1	x	29*	-26	31*	29*	30*	31*	24	24*	32*	31*
S=C(NCc1ccccc1)NCc1ccc(CNC(=S)NCc2ccccc2)cc1	0.69	2	-7	2	0	x	x	x	x	x	x
CCc1nnc(NS(=O)(=O)c2ccc(N=CC3=C(O)CC(C)(C)CC3=O)cc2)s1	0.69	17*	-4	14*	11*	11	5.9*	16	8	4	21*
CC(C)COc1ccc(Cc2cnc(N)nc2N)cc1	0.24*	12*	-5	16*	7	-1	9.2*	3	7	5	11
Cc1ccc(NC(=O)CCC(=O)N/N=C/c2ccc([N+](=O)[O-])o2)cc1C	x	7	1	4	7	x	x	x	x	x	x
O=[N+]([O-])c1ccc(NC(=S)NCCc2ccc(Cl)cc2)cc1	0.58	11	-19	13*	11*	x	x	x	3	5	9
CCOc1ccc(C(=O)NN=Cc2cc([N+](=O)[O-])cs2)cc1	0.7	x	x	x	x	x	x	x	x	x	x
CC(CCc1ccc2c(c1)OCO2)=N/N=C1/NC(=O)CC(C(=O)Nc2ccc(Cl)cc2)S1 (stereo not given)	0.71	x	x	x	x	x	x	x	x	x	x

Assay outcomes: PubChem, several laboratories
